The text below walks through data of PubChem BioAssay (NCATS).

The structures appear in SMILES notation. Results filed as inconclusive are left out. Unmarked numbers belong to inactive results. The source made the active and inactive calls. Calls come from the whole dose curve; as a rule, active = well fitted inhibition curve with a large enough effect; inconclusive = small, poorly fitted or top-dose-only effect; inactive = flat fitted curve, though single readings scatter.
Potency is the fitted concentration of half-maximal effect.

In this experiment the test system is Zika virus NS2B-NS3 protease. Description: Primary screen GU AMC qHTS for Zika virus inhibitors (AID 1347154).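 For activity change, negative = inhibition: 0% = no-inhibitor control and -100% = no-enzyme control.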 Note: nearly all actives have a fitted effect of over 70% in size. The following applies: Zika NS2B-NS3 unlinked protease, AMC fluorogenic substrate; series mostly up to 54.1 µM; activity change, negative = inhibition: at the top concentration. The text has this: Avindra Nath, Ph.D., National Institute of Neurological Disorders and Stroke (NINDS), Bethesda, MD
Radhakrishnan Padmanabhan, Ph.D., Georgetown University (GU), Washington D.C.
Zika Virus causes congenital defects, including microcephaly and is associated with Guillain-Barre syndrome, eningoencephalitis and myelitis in infected adult. […] Using a target-based approach, we hope to establish a screening paradigm to uncover novel, cell-active NS2B-NS3 protease (Zika Virus) specific inhibitors from NCATS' collection of small molecules using qHTS.
Early Translation Branch (ETB)
National Center for Advancing Translational Sciences (NCATS), Rockville, MD
National Institute of Health (NIH), Bethesda, Maryland
Padmanabhan lab provided the NS2B hydrophilic domain and NS3 protease domain in a noncovalent complex used for the unlinked assay. Control compound aprotinin is obtained from Thermo Scientific (#78432; Waltham, Massachusetts). NS2B-NS3 AMC substrate (Bz-Nle-Lys-Arg-Arg-AMC; Nle-KRR-AMC) purchased from Bachem (#I-1995; Torrance, CA). Ac-VKTGKR-AMC purchased from Genscript or Bachem, Ac-FAAGKR-AMC purchased from Genscript, Ac-GLVKRR-AMC purchased from Genscript, Ac-LKKR-AMC purchased from Genscript.
GU AMC unlinked NS2B-NS3 protease qHTS protocol
Briefly, 3 microL of Zika virus unlinked NS2B-NS3 protease (25 nM for linked final concentration), in assay buffer (10 mM Tris-HCl pH 8.0 with 0.01% Tween 20) was dispensed into a 1,536-well solid-bottom black plate (Greiner Bio One, Monroe, NC). […] Plates were then read immediately on a ViewLux High-throughput CCD imager (PerkinElmer, Waltham, MA) equipped with standard UV fluorescence optics (340(30) nm excitation, 450(20) nm emission) then incubated (room temperature, protected from light) for 15 minutes (~20% conversion). The change in fluorescence intensity over the 15-minute reaction period was normalized against no-inhibitor and no-enzyme controls and the resulting percent inhibition data were fitted to a 4-parameter Hill equation. Aprotinin was used as the intraplate control.
As to `COc1ccc2ccc(=O)oc2c1CC=C(C)C`, the “activity change, negative = inhibition” value was -6.72%.

For the compound `CN(C)CCN(C)C(=O)c1ccc(NC(=O)Nc2ccc(-c3nc(N4CCOCC4)c4ccn(CC(F)(F)F)c4n3)cc2)cc1`, the “activity change, negative = inhibition” value was 7.13%.

Consider `CC(=O)Nc1cccc(-n2c(=O)n(C3CC3)c(=O)c3c(Nc4ccc(I)cc4F)n(C)c(=O)c(C)c32)c1`, for which the “activity change, negative = inhibition” value was 11.7%. For `C[C@@H]1C[C@H]2[C@@H]3CCC4=CC(=O)C=C[C@]4(C)[C@@]3(F)[C@@H](O)C[C@]2(C)[C@@]1(O)C(=O)CO`, the Potency result is “inactive”.

On to `COc1cc(CNC(=O)CCCCC=CC(C)C)ccc1O`, for which the “activity change, negative = inhibition” value was -17.1%. With `NC(=O)c1nnn(Cc2cc(Cl)c(C(=O)c3ccc(Cl)cc3)c(Cl)c2)c1N`, the “activity change, negative = inhibition” value is -9.17%. In the case of `COc1cc2c(cc1OC)[C@@H]1Cc3ccc(OC)c(OC)c3CN1CC2`, the “activity change, negative = inhibition” value was 0.149%. As to `CN1CCC[C@H]1CCO[C@](C)(c1ccccc1)c1ccc(Cl)cc1`, the “activity change, negative = inhibition” value is 5.68%. On the same count and under the same terms, the value for `Cn1cnc(-c2cc3nccc(Oc4ccc(NC(=S)NC(=O)Cc5ccccc5)cc4F)c3s2)c1` was 3.95%; that for `Fc1ccc(CNc2ncnc3ccc(F)cc23)cc1` was 1.54%; that for `CC(C)(CO)[C@@H](O)C(=O)NCCC(=O)O` was 10.2%.

On to `CNC(=O)c1c(-c2ccc(F)cc2)oc2cc(N(CCO)S(C)(=O)=O)c(C3CC3)cc12`, for which the Potency is 27.1 µM (active). In the case of `CCCCC[C@H](O)C=C[C@H]1[C@H](O)CC(=O)[C@H]1CC=CCCCC(=O)O`, the “activity change, negative = inhibition” value is -4.93%.

Consider `CN[C@H]1[C@@H](O[C@@H]2[C@H](O[C@@H]3[C@@H](O)[C@@H](O)[C@@H](N=C(N)N)[C@@H](O)[C@@H]3N=C(N)N)O[C@H](C)[C@@]2(O)C=O)O[C@@H](CO)[C@@H](O)[C@H]1O`, for which the “activity change, negative = inhibition” value was 4.66% [at 16.4 µM].

Regarding `CN(C)CCCNC(=O)c1ccc(-c2cc(O)c3ncccc3c2)cc1`, the “activity change, negative = inhibition” value is 3.52%. On to `CC(C)C[C@@H](N)[C@H](O)C(=O)N[C@H](C(=O)N[C@H](C(=O)N[C@@H](CC(=O)O)C(=O)O)C(C)C)C(C)C`, for which the “activity change, negative = inhibition” value is -12.5%. In the case of `O=C(CO)N1CCC(c2[nH]nc(-c3ccc(Cl)cc3)c2-c2ccncn2)CC1`, the “activity change, negative = inhibition” value was -10.1%. `COc1ccnc(CS(=O)c2nc3ccc(OC(F)F)cc3[nH]2)c1OC` (stereo not given): the Potency entry is “inactive”. `CC(C)[C@H](O)C(=O)N[C@@H](C)C(=O)N[C@@H]1C(=O)N(C)CCc2ccccc21`: the “activity change, negative = inhibition” value is -0.141%.

For `CN(C)CCOc1ccc(C(=C(CCCl)c2ccccc2)c2ccccc2)cc1`, the “activity change, negative = inhibition” value is 2.7%. Consider `Cc1cnc(CNC(=O)c2c(=O)c3ccc(N4CCCN(C)CC4)nc3n3c2sc2ccccc23)cn1`, for which the “activity change, negative = inhibition” value is 5.27% [at 25.8 µM]. Still for that read-out and setting: the same measure for `COc1ccc2c(c1)CC[C@H]1[C@@H]2CC[C@]2(C)[C@@H](NCCCCCCN3C(=O)C=CC3=O)CC[C@H]12`: -1.52%; for `COc1cc([C@@H]2c3cc4c(cc3[C@@H](O[C@@H]3O[C@@H]5CO[C@@H](C)O[C@@H]5[C@H](O)[C@@H]3O)[C@H]3COC(=O)[C@H]23)OCO4)cc(OC)c1O`: 14%. In the case of `O=C(Nc1cccc2c(=O)cc(-c3nn[nH]n3)oc12)c1ccc(OCCCCc2ccccc2)cc1`, the Potency is 8.91 µM (active).

Take `C[C@@H](O)[C@H]1C(=O)N2C(C(=O)OCOC(=O)C(C)(C)C)=C(SC3CN(C4=NCCS4)C3)[C@H](C)[C@H]12`: the “activity change, negative = inhibition” value was 1.47%. With `N[C@@H](CC(=O)N1CCn2c(nnc2C(F)(F)F)C1)Cc1cc(F)c(F)cc1F`, the “activity change, negative = inhibition” value was 4.35%.

On to `CC1=C(CC(=O)O)c2cc(F)ccc2C1=Cc1ccc(S(C)=O)cc1` (stereo not given), for which the “activity change, negative = inhibition” value was -1.36%. Still for that read-out and setting: the value for `COc1cc(N2CCN(C)CC2)ccc1Nc1nc(N)c(C(=O)c2c(Cl)cccc2Cl)s1` was 1.09%. Same read-out and setting: the same measure for `CC(C)(OCc1nn(Cc2ccccc2)c2ccccc12)C(=O)O`: 7.29%. In the case of `Cc1ccccc1C(C(=O)NC1CCCCC1)N(C(=O)CNc1ccc(C#N)cc1)c1cccc(F)c1` (stereo not given), the “activity change, negative = inhibition” value was 5.34%. In the case of `C[C@@]1(C(=O)Nc2ccc(F)nc2)CCCN1c1nc(Nc2cc(C3CC3)[nH]n2)c2cccn2n1`, the “activity change, negative = inhibition” value was 10.3%. Take `Cc1ccc2c(c1)c1c(n2CCc2ccc(C)nc2)CCN(C)C1`: the “activity change, negative = inhibition” value was -4.03%. Still for that read-out and setting: the value for `O=C(O)c1ccc(O)c2ncc(N3CCOCC3)cc12` was -18.1%; that for `CC(C)CN(C[C@@H](O)[C@H](Cc1ccccc1)NC(=O)O[C@H]1CO[C@H]2OCC[C@H]21)S(=O)(=O)c1ccc(N)cc1` was -6.5%; that for `CCC(C)SSc1ncc[nH]1` (stereo not given) was -0.983%.

As for `COc1ccc2c(c1)c(C1=C(c3c[nH]c4ccccc34)C(=O)NC1=O)cn2CCCN(C)C`, the “activity change, negative = inhibition” value was 9.92%. For `CC1(COc2ccc3c(c2)ncn3-c2ccc3cccc(N4CCC(N)CC4)c3n2)COC1`, the “activity change, negative = inhibition” value is -4.98%.

Regarding `CCNC(=O)[C@H]1O[C@@H](n2cnc3c(N)nc(NCCc4ccc(CCC(=O)O)cc4)nc32)[C@H](O)[C@H]1O`, the “activity change, negative = inhibition” value is -0.653%. Take `O=C(CCCN1CCN(c2ccc(F)cc2)CC1)NC1c2ccccc2CSc2ccccc21` (stereo not given): the “activity change, negative = inhibition” value is 10.8%. In the case of `CC(C)c1onc(-c2c(Cl)cccc2Cl)c1COc1ccc(C=Cc2cccc(C(=O)O)c2)c(Cl)c1`, the Potency is 13.6 µM (active).
